Screens: PubChem BioAssay, several laboratories
3CLpro inhibitor: SARS-CoV 3CLpro protease inhibition | recombinant SARS-CoV 3CLpro, quenched FRET peptide cleavage | inhibition, % at 6 µM | 0.14% of 290,000 active | AID 1706; in the data active = inhibition above about 12%
Anthrax LF inh2: inhibitors of Bacillus anthracis lethal factor protease; AID 588501; P15917; inhibition, % at 10 µM; 0.12% of 360,000 active; multiplex microsphere protease cleavage assay, LF; note: plate controls were buffer without enzyme for full effect and enzyme alone for no effect
Target sequence (P15917 whole entry, looked up): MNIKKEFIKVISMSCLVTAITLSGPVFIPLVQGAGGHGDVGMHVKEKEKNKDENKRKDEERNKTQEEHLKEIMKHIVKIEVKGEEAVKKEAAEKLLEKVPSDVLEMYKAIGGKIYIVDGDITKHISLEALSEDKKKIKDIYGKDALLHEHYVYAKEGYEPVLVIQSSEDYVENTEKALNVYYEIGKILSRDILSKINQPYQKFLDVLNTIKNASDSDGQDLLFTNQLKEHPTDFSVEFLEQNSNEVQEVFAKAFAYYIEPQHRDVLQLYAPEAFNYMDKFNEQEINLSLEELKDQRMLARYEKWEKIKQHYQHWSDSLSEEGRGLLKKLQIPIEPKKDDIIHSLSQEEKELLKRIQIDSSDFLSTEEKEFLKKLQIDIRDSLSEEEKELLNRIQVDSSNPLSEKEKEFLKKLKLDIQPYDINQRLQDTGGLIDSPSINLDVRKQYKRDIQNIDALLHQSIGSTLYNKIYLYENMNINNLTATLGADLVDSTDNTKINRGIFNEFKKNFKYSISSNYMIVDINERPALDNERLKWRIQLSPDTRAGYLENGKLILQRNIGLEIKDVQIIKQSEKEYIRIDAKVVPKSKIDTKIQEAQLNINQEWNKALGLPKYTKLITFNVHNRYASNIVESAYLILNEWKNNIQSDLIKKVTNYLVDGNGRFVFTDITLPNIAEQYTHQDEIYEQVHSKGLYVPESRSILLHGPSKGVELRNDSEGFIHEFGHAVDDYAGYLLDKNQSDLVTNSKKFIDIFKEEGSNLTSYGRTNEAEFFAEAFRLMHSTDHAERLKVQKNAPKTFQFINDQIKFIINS
BoNT-A LC inh2: inhibitors of Botulinum neurotoxin A light chain protease; AID 588499; multiplex microsphere protease substrate cleavage, flow cytometry; 0.17% of 360,000 active; inhibition, % at 10 µM; note: plate controls were buffer without enzyme for full effect and enzyme alone for no effect
BoNT-F LC inh: inhibitors of Botulinum neurotoxin F light chain protease; inhibition, % at 10 µM; Multiplex microsphere protease cleavage assay, flow cytometry; 0.22% of 360,000 active; in the data active = inhibition above about 35%, passing the limit was not always enough; inconclusive = no clear call, values can overlap the other calls; note: plate controls were buffer without enzyme for full effect and enzyme alone for no effect
Bead autofluor: counter-screen for toxin protease inhibitors: compound fluorescence; compound autofluorescence counterscreen, microsphere flow cytometry; hits give high values; fluorescence intensity (concentration not given with the values); 3.1% of 360,000 active; AID 624483; in the data active = fluorescence intensity above about 16000; inconclusive = no clear call, values can overlap the other calls
BJeLR viability: BJeLR cell viability loss; BJeLR (HRASV12) viability, CellTiter-Glo ATP luminescence, 48 h; 0.17% of 300,000 active; AID 1554; inhibition, % (concentration not given with the values); in the data active = inhibition above about 50%; inconclusive = no clear call, values can overlap the other calls
An asterisk follows results filed as active; u = inconclusive; x = not tested or not shown. Hits are enriched below; roughly 3.6% of the tested compounds scored in any of these assays. Cut-off read from the data, not from the text of the source, unless noted: active = inhibition above about 30%; inconclusive = no clear call, values can overlap the other calls; inactive = below that.

SMILES	3CLpro inhibitor	Anthrax LF inh2	BoNT-A LC inh2	BoNT-F LC inh	Bead autofluor	BJeLR viability
COc1ccc(OC)c(NC(=O)C2CCN(c3cc(-c4ccccc4)nc4ncnn34)CC2)c1	-2	3	3	1	22638*	5
Cc1ccc(CNc2oc(COc3ccccc3Cl)nc2C#N)cc1	-1	-4	-1	-12	2314	2
COc1ccc(C(=O)NCc2nnc(SCC(=O)Nc3cc(Cl)ccc3OC)o2)cc1	-1	3	0	2	4687	0
CCSc1nc2c(c(=O)[nH]c(=O)n2C)n1CC(O)COc1ccccc1C (stereo unspecified)	3	-4	-1	1	20886*	2
O=C1CC2(CCN(C(=O)c3ccc(F)c(F)c3)CC2)Oc2ccccc21	x	2	-3	-2	u	-11
CC(=NCCN1CCOCC1)c1c(O)n(Cc2ccccc2)c(=O)[nH]c1=O	6	-12	5	9	13970	7
O=S(=O)(c1ccc(Cl)cc1Br)N1CCCCC1	0	1	-2	-7	20568*	-3
Cn1cnnc1SCC(=O)NN(c1ccccc1)c1ccccc1	-4	0	-1	7	2319	7
O=S(=O)(Nc1cccnc1)c1ccc(Br)c2ccccc12	0	-14	-3	u	4233	-12
COc1ccc2c(C)cc(SCC(=O)N3CCOCC3)nc2c1	0	6	2	36*	6037	-6
CC(=O)Nc1ccc(S(=O)(=O)N2CCOCC2)cc1	5	-2	2	4	21279*	-3
COc1cc(OC)cc(-c2nnc(SCc3cccc(C(=O)O)c3)o2)c1	-2	0	2	1	22846*	-6
CCCC(=Nc1ccc(N)cc1)C1=C(O)C(C(=O)OC)C(C)(C)CC1=O (stereo unspecified)	2	-1	u	0	23098*	8
Cc1cc(C)c(NC(=O)CS(=O)CC(=O)N2CCN(c3ccccc3)CC2)c(C)c1 (stereo unspecified)	-3	-2	0	-2	16393*	-1
Cc1cccn2c(=O)c3cc(C(=O)NCc4ccco4)c(=N)n(C(C)C)c3nc12	0	2	2	-3	16268*	5
CCn1c(SCc2cccc(C(F)(F)F)c2)nnc1-c1ccco1	7	-5	-2	-1	22937*	-1
CCOC(=O)CCCCCC(=O)Nc1ccc2c(c1)C(=O)N([C@@H](C)CO)C[C@H](C)[C@H](CN(C)C(=O)c1ccccc1)OCCCC[C@H](C)O2	x	-6	0	2	3737	x
CC1CC2(C)Oc3ccccc3C3OCC1(CO)C(C)C32 (stereo unspecified)	-1	-10	4	2	19211*	-4
O=c1cc(-c2ccccc2)c2c([nH]1)CCCC2	-3	-8	5	7	19679*	5
CCn1c(=O)n(CCc2ccccc2)c(=O)c2c3c(sc21)CCCC3	2	-2	2	2	22638*	-2
O=S(=O)(/N=C(/Nc1cccc2ccccc12)c1ccc(F)cc1)c1ccccc1	2	0	0	6	5979	-4
Cc1cc(NC(=O)CCN2CCC(C(N)=O)CC2)ccc1Br	-2	3	1	-9	3152	-1
Cc1ccc(S(=O)(=O)NCCNC(=O)N2CCOCC2)cc1	-3	0	-2	-1	21580*	-1
O=C(CCCCC(=O)NCc1cccs1)NCc1cccs1	-4	3	-1	-6	8657	-3
CC(C)C[C@H](NC(=O)c1[nH]cnc1C(=O)N[C@@H](Cc1ccccc1)C(=O)OC(C)(C)C)C(=O)OCc1ccccc1	3	-2	-1	-2	3903	9
SMILES	3CLpro inhibitor	Anthrax LF inh2	BoNT-A LC inh2	BoNT-F LC inh	Bead autofluor	BJeLR viability
O=C(O)c1ccc(Cn2ccc3ccccc32)o1	0	-12	u	u	4333	-7
CCCCCCCCOC(=O)CCn1[nH]c(=O)c2ccccc2c1=O	4	-2	0	4	2753	-2
O=C(Oc1ccc2ccccc2c1)c1cncc(Br)c1	-2	0	0	-7	11232	2
O=C(Nc1ccc(Cl)cc1)N(Cc1cccnc1)Cc1ccco1	0	-6	-1	-5	9511	7
O=C(COC(=O)c1cn(-c2ccccc2)nc1-c1ccccc1)c1cccc([N+](=O)[O-])c1	1	-5	-1	-5	16553*	-6
O=C(NCC1CCCO1)c1ccc(CS(=O)(=O)c2ccc(Cl)cc2)o1 (stereo unspecified)	-1	-9	1	-1	22230*	11
CC(C)(C)Nc1nc(SCc2ccccc2)nc(N2CCOCC2)n1	4	-5	u	-7	23358*	1
CC(=O)Nc1ccc2c(c1)ncn2-c1ccccc1	3	14	0	6	4327	-6
CC[C@]12c3[nH]c4ccc(OC)cc4c3CCN1C(=O)C(CC(=O)NCCCOC)C[C@@H]2C(=O)N1CCN(C(=O)c2ccco2)CC1 (stereo partly specified)	x	1	0	-6	2944	x
COc1ccc(NC(=S)NNC(=O)C(C)n2nc(C)c([N+](=O)[O-])c2C)cc1 (stereo unspecified)	-1	-6	0	2	7710	-9
CC(=O)c1c(N2CCC(C(N)=O)CC2)nc(=S)n(-c2ccccc2)c1C	-2	-3	0	-1	22860*	1
COc1ccc(C(c2nnnn2Cc2ccccc2)N2CCN(c3ccccc3)CC2)cc1 (stereo unspecified)	0	-4	-1	-14	2883	-1
S=c1nc[nH]c2nc[nH]c12	-3	0	-1	-7	5493	76*
NC(=O)CCCCC(=O)OCCCc1cccs1	-7	0	-1	1	16230*	-10
Cc1ccccc1CC(=O)Nc1ccc2c(c1)c(=O)n(C)n2-c1ccccc1F	x	-3	0	-4	3425	x
COc1ccc(-n2c3c(c(=O)[nH]c2=O)C(C(F)(F)F)(C(F)(F)F)N=C(CC(C)C)N3)cc1	-2	-1	4	6	19298*	-7
COc1ccc(-c2nnc3sc(COc4ccccc4)nn23)cc1	3	-5	-2	-5	20311*	-4
COc1ccc(NC(=O)CCC(=O)Nc2nnc(CC(C)C)s2)cc1Cl	0	-4	-1	-5	6020	-12
Cc1oc(-c2ccccc2Cl)nc1CSCC(=O)N1CCCC1	-2	1	1	4	22629*	20
O=C(CNC(=O)c1ccccc1Br)Nc1cccc(S(=O)(=O)Nc2ccccc2Cl)c1	x	-4	0	-6	3598	x
O=C(NC1CCCCC1)c1cc([N+](=O)[O-])ccc1N1CCCCC1	1	-5	-1	-2	23223*	-9
Cc1c(C(=O)NCc2ccccc2)oc2c1C(=O)CCC2	0	-1	0	6	2612	1
O=C(NCc1ccccc1)C1CCCN1C(=O)Nc1ccccc1[N+](=O)[O-] (stereo unspecified)	2	-2	u	u	3516	-4
COc1ccc(-n2cccc2C=O)cc1OC	-5	-2	u	-2	22117*	-3
Cc1ccc(OCC(=O)N2CCN(c3nnc(-c4ccc(C)cc4)c4ccccc34)CC2)cc1	-3	-2	2	3	22360*	-4
CCOC(=O)c1cnc(-n2nc(C)cc2C)nc1NNc1ncc(-c2ccccc2)cn1	-3	x	x	x	x	10
